The source made the active and inactive calls.
Columns and labels:
[1] = binders of probe aFSTL3 on microarray, primary screen, stem cell growth factor project, biochemical, small-molecule microarray, fluorescence 635/667 (AID 1064); conditions: higher = more signal;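 also: measures binding of the biotinylated anti-FSTL3 antibody to printed compounds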
[2] = binders from COS7 lysate, DM2A8 probe, primary screen, torsin A project, cell lysate, small-molecule microarray, fluorescence 635/667 (AID 1065); conditions: higher = more signal, COS7 lysate expressing mutant human TOR1A
[3] = binders of probe aFGF2 on microarray, primary screen, stem cell growth factor project, biochemical, small-molecule microarray, fluorescence 635/667 (AID 1067); conditions: higher = more signal;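 also: measures binding of biotinylated aFGF2 protein to printed compounds on slides; z-score merges feature fluorescence and signal-to-noise across triplicate slides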
[4] = binders of probe aFGF10 on microarray, primary screen, stem cell growth factor project, biochemical, small-molecule microarray, fluorescence 635/667 (AID 1071); conditions: higher = more signal;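 also: score merges 667 nm spot intensity and signal to noise from triplicate slides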
[5] = molecular target: Neurogenic locus notch homolog protein 2 (Homo sapiens) (UniProt Q04721); assay: Notch2 binders on small-molecule microarrays, primary screen, biochemical, small-molecule microarray, 635 nm fluorescence, stem cell growth factors (AID 1073); conditions: Notch2 binding, higher = more signal
Neurogenic locus notch homolog protein 2 (Homo sapiens), sequence (Q04721 whole entry, looked up, canonical isoform): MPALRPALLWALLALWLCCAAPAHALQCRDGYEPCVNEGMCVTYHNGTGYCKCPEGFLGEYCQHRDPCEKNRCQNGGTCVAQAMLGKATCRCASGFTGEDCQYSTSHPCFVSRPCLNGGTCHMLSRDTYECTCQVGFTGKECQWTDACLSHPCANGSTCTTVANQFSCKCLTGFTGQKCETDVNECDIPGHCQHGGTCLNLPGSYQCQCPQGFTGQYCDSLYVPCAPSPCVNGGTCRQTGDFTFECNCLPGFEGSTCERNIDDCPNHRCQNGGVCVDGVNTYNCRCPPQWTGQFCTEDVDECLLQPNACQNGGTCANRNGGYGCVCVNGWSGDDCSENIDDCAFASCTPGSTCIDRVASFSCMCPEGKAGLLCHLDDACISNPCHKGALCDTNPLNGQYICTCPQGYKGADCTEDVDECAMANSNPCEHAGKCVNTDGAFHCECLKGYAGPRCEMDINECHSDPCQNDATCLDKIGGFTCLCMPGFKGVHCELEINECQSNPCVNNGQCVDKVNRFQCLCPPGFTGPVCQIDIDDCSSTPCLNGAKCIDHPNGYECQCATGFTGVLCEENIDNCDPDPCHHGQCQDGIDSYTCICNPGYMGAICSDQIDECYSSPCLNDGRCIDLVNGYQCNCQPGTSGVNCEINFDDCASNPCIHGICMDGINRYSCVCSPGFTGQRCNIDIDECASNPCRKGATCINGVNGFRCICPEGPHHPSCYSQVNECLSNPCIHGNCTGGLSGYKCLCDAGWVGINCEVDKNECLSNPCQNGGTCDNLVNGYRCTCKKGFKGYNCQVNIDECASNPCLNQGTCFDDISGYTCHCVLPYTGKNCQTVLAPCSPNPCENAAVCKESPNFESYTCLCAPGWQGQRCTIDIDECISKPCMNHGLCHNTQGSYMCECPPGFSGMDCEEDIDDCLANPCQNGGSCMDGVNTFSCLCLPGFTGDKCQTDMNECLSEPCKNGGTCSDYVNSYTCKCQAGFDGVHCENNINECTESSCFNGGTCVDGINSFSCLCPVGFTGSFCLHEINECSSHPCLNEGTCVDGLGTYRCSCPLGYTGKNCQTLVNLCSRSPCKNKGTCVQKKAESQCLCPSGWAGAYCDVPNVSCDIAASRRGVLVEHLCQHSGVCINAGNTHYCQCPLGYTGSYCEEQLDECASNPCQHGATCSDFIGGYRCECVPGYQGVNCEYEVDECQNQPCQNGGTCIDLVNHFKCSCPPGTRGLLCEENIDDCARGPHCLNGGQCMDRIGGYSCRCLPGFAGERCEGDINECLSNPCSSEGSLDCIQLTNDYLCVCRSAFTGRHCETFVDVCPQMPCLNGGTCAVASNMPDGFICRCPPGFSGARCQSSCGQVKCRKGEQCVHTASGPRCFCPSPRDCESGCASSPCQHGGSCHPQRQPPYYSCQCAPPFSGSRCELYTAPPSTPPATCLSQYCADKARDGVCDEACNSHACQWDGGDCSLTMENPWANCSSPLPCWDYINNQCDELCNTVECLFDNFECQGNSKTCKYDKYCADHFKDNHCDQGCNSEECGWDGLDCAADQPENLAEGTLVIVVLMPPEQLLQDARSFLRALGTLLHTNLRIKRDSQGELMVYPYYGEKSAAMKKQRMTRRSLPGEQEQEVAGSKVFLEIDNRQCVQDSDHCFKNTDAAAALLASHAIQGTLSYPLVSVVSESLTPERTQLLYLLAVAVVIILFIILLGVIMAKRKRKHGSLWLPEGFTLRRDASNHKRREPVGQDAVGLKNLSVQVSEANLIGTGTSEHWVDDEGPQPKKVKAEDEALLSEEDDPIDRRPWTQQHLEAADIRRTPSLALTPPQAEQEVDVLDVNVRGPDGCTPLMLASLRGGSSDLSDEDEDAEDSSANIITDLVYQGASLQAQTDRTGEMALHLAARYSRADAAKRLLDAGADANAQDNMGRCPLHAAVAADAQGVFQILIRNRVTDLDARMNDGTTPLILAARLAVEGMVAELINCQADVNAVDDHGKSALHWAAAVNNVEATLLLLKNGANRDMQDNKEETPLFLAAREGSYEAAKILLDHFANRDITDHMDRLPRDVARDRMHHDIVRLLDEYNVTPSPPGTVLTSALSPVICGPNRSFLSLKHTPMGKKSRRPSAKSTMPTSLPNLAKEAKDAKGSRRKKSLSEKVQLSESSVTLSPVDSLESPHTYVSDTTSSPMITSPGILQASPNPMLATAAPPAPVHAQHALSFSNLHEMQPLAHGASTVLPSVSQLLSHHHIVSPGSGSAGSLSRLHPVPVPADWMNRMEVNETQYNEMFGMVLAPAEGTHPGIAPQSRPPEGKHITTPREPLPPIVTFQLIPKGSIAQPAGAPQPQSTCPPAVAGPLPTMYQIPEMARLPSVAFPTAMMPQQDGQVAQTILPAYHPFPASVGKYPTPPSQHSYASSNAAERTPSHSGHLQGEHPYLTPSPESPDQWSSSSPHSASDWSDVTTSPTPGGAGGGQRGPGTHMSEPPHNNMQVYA

[6] = molecular target: Pro-neuregulin-1, membrane-bound isoform (Homo sapiens) (UniProt Q02297); assay: NRG1 binders on small-molecule microarrays, primary screen, psychiatric disease protein project, biochemical, small-molecule microarray, fluorescence 635/667 (AID 1075); conditions: NRG1 binding, 635 nm fluorescence, higher = more signal;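 also: score combines 667 nm spot fluorescence with signal to noise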
Pro-neuregulin-1, membrane-bound isoform (Homo sapiens), sequence (Q02297 whole entry, looked up, the tested form may be a part, canonical isoform): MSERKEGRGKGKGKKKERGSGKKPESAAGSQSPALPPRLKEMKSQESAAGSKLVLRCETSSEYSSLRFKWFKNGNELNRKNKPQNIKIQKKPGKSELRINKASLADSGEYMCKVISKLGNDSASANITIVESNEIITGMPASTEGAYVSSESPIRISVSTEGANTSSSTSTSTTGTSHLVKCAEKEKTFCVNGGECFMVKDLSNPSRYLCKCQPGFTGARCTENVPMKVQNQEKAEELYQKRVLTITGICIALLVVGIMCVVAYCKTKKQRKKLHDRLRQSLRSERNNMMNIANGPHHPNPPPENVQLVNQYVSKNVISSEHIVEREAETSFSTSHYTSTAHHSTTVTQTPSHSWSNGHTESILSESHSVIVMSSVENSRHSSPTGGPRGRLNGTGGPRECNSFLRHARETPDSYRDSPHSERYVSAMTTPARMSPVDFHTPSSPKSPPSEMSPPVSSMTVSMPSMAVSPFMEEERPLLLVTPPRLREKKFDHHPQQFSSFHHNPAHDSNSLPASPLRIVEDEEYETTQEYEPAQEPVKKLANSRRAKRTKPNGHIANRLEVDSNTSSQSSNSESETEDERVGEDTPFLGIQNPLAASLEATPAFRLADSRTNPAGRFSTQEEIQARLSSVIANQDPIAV

[7] = tested on: Neuregulin-1 EGF-like domain; assay: binders of neuregulin-1 EGF-like domain, primary screen, biochemical, small-molecule microarray, 635 nm fluorescence (AID 1081); conditions: small-molecule microarray binding, higher = more signal;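 also: binding of the protein to compounds printed on small-molecule microarray slides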
[8] = FRG1 promoter luciferase signal modulators, primary screen, FRG1 inhibition for FSHD, cell-based, C2C12 myotubes, firefly/Renilla luciferase, luminescence (AID 1084); conditions: higher = more signal, called active from +8 up or from −8 down
[9] = binders of probe aFST on microarray, primary screen, stem cell growth factor project, biochemical, small-molecule microarray, fluorescence 635/667 (AID 1086); conditions: higher = more signal;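 also: score merges 667 nm fluorescence with signal-to-noise of each printed compound spot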
[10] = binders of probe aHhip on microarray, primary screen, stem cell growth factor project, biochemical, small-molecule microarray, fluorescence 635/667 (AID 1087); conditions: higher = more signal;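 also: score merges spot fluorescence at 667nm with spot signal to noise ratio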

Row | Structure (SMILES) | composite z-score [1] | composite z-score [2] | composite z-score [3] | composite z-score [4] | composite z-score [5] | composite z-score [6] | composite z-score [7] | z-score [8] | composite z-score [9] | composite z-score [10]
1 | CCCCN1CC=CC23O[C@@H]4C=CCCOC(=O)C4[C@H]2C(=O)N(CCCCCO)[C@@H]3C1=O (stereo not given in full) | -0.376 | -0.055 | -0.107 | -0.0632 | -1.06 | -0.169 | 1.46 | -0.834 (inactive) | -0.79 | 0.107
2 | COCCCNC(=O)[C@@]1(Sc2ccc(C)cc2)CC(=O)N(Cc2ccccc2Cl)[C@@H]1c1ccc(CO)cc1 | 0.59 | 2.15 | -0.119 | 0.429 | 0.307 | 1.14 | 0.938 | -2.45 (inactive) | 0.393 | -0.0645
3 | CCCC[C@H]1C[C@@H]1[C@@H]1N(P(=O)(c2ccccc2)c2ccccc2)C[C@@](O)(c2ccccc2)CC12CC2 | 0.666 | -0.152 | 0.183 | -0.102 | 1.45 | 0.862 | 0.541 | 1.11 (inactive) | 1.39 | 0.893
4 | O=C1O[C@H](c2ccccc2)[C@H](c2ccccc2)N2[C@H]1[C@@H](C(=O)NC[C@H](O)c1ccccc1)[C@]1(C(=O)Nc3ccccc31)[C@H]2c1ccc(O)cc1 | -0.0095 | 0.298 | -0.0342 | -0.111 | 0.633 | -0.199 | 1.19 | 0.484 (inactive) | 0.153 | 0.0542
5 | O=C1[C@H]2C=C(Br)[C@H](C[C@@H]2OCCCCCCO)[C@@]12CO2 | 0.125 | 0.629 | -0.0443 | -0.0632 | -0.565 | -0.429 | -0.394 | -0.0205 (inactive) | 0.0363 | 0.122
6 | CC(C)=CCCC(C)=CC(O)C1C=CC2C(=O)N(c3ccccc3)C(=O)C2N1Nc1ccc(C(C)C)cc1 (stereo not given) | -0.345 | -0.687 | 0.0218 | 0.249 | 1.21 | 1.63 | 1.06 | 0.821 (inactive) | 1.07 | -0.13
7 | CCCCN1CC=CC23O[C@@H]4/C=C\CCCOC(=O)C4[C@H]2C(=O)N(CCCCCO)[C@@H]3C1=O (stereo not given in full) | 0.485 | -0.465 | -0.0985 | -0.0739 | -0.901 | -1.18 | 1.26 | 0.368 (inactive) | -0.804 | -0.249
8 | COCCCNC(=O)[C@@H]1c2ccccc2C(=O)N(Cc2ccccc2)[C@H]1c1ccc(CO)cc1 | 0.0981 | 0.361 | -0.0952 | 0.12 | 0.712 | 0.943 | 0.565 | -0.179 (inactive) | 0.418 | 0.253
9 | C=C(CCCC)/C(=C/C[C@@H](OC(C)=O)c1cccc(OCCO)c1)c1cnc2ccccc2c1 | -0.0295 | 0.314 | -0.0015 | 0.0122 | 0.249 | 0.122 | 0.274 | -0.269 (inactive) | 0.219 | 0.235
10 | CCCCCN1CC=CC23O[C@@H]4C=CCOC(=O)[C@@H]4[C@H]2C(=O)N(C(C)CO)[C@@H]3C1=O (stereo not given in full) | 0.484 | 1.52 | -0.195 | -0.109 | -0.825 | 0.913 | 1.49 | -0.02 (inactive) | -0.637 | -0.399
11 | C=CCN1C(=O)[C@]2(Cc3ccccc3)N=C(c3ccc(OCCCO)cc3)O[C@@H]2c2ccccc21 | -0.0832 | 0.481 | -0.0119 | -0.0215 | 1.35 | 1.55 | 1.41 | -1.05 (inactive) | 0.395 | -0.0994
12 | COCC(=C=CC[C@H](O)c1cccc(OCCO)c1)CCO | -0.44 | -0.625 | -0.0347 | 0.242 | -0.137 | 1.12 | 0.711 | 1.02 (inactive) | 0.235 | -0.0645
13 | O=C1O[C@@H](c2ccccc2)[C@@H](c2ccccc2)N2[C@@H](c3ccc(OCCO)cc3)[C@]3(C(=O)Nc4ccc(C#CCCO)cc43)[C@@H](C(=O)NC[C@H](O)c3ccccc3)[C@H]12 | 0.193 | 0.458 | -0.0281 | 0.902 | 0.578 | 1.01 | 1.17 | -0.772 (inactive) | 0.456 | 0.0052
14 | CC(c1ccccc1)C(O)C1C=CC2C(=O)N(c3ccccc3)C(=O)C2N1Nc1ccccc1 (stereo not given) | -0.245 | 0.2 | 0.0878 | 1.13 | 1.55 | 1.53 | 1.34 | -1.41 (inactive) | 1.38 | 0.179
15 | CS(=O)(=O)CCOC(=O)C1=CC(CCCO)=CC(c2ccc(CN3CCCC3)cc2)N(Cc2cccc(OC(F)(F)F)c2)C=C1C(=O)OCCS(C)(=O)=O (stereo not given) | 0.384 | 0.851 | 0.0036 | 0.952 | 0.978 | 0.691 | 0.909 | 0.173 (inactive) | 0.66 | 0.154
16 | COC(=O)c1c2oc(c1C(=O)OC)C(=O)NC1(CCCCC1)c1cn(nn1)C[C@H](Cc1ccccc1)NC(=O)N[C@H](CO)CC2 | -0.414 | -0.0111 | -0.13 | 0.117 | 0.531 | 1.49 | 1.11 | -0.553 (inactive) | -0.224 | 0.0373
17 | C=CCOC(=O)[C@H]1[C@@H]2C(=O)O[C@@H](c3ccccc3)[C@@H](c3ccccc3)N2[C@@H](c2ccc(OCCOC(=O)[C@@H]3C[C@@H]4C(=O)N5CCC[C@H]5C(=O)N4[C@@H]3c3cccc(OCCO)c3)cc2)[C@]12C(=O)Nc1ccc(I)cc12 | -0.34 | 1.19 | -0.104 | 0.397 | 0.373 | 1.05 | 1.31 | 0.984 (inactive) | 0.447 | -0.12

Source: PubChem BioAssay
